# The list is not random: actives were taken first. Their share in the collection is about 2.2%.
# TMEM16A act – activates or potentiates the mouse TMEM16A chloride channel; HEK293 TMEM16A/YFP-H148Q/I152L, iodide quench fluorescence; hits give low values; B-score at 10 µM; 0.3% of 340,000 active;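 active = fluorescence-ratio B-score plate-corrected deviation score at least 3 library SD below zero, with starting fluorescence score within 5 deviations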;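 note: channel opened by trigger with iodide after compound preincubation; score built on the fluorescence ratio of max minus min over baseline; more negative score means more quench and so TMEM16A activation or potentiation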
# Target sequence (Q8BHY3 whole entry, looked up): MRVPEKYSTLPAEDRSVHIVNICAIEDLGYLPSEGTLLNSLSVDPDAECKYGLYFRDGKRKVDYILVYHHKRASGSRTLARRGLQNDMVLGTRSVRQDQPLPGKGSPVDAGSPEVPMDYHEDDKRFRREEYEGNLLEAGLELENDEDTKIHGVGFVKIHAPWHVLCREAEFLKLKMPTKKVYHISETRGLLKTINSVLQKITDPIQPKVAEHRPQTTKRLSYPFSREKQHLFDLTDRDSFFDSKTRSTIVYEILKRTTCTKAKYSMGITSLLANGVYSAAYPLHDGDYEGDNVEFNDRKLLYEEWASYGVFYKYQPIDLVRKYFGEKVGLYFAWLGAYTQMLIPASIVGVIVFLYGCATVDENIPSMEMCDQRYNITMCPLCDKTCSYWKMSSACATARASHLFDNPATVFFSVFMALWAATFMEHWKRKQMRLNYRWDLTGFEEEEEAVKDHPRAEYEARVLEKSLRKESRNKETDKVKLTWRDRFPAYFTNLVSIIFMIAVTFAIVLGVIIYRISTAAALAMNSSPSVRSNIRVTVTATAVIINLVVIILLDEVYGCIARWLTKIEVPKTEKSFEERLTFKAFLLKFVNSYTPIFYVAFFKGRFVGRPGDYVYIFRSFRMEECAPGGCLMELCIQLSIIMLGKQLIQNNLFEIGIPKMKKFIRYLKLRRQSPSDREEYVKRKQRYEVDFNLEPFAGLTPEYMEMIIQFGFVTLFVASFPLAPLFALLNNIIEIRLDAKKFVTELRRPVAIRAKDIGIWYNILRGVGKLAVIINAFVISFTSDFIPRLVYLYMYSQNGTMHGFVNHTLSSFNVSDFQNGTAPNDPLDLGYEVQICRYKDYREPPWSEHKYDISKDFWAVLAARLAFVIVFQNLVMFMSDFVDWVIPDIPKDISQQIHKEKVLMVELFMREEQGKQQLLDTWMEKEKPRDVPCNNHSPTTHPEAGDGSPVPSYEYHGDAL
# CHO-K1 Ca PAM – counter-screen for M1 PAMs: effect in parental CHO-K1 cells | ATP EC20, Fluo-8 calcium fluorescence; 0% at ATP EC20, 100% at ATP max | 0.02% of 360,000 active | activation, % at 3 µM;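 active = activation above the run cutoff, the mean activation of all test compounds plus 3 SD, cut at about 40% in these data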;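 note: peak over basal fluorescence ratio in a 140 s read after ATP addition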
# TMEM16A inh – blocks the mouse calcium-activated chloride channel TMEM16A. Q8BHY3. HEK293 TMEM16A/YFP iodide influx fluorescence, ionomycin. normalized B-score (activity score, 25-100; higher = stronger inhibition) at 10 µM. 1.2% of 310,000 active;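 active = ratio plate-corrected score three or more library SD toward inhibition, starting fluorescence score within five deviations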;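 note: score derived from kinetic fluorescence span divided by baseline fluorescence per well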
# NTR1 agonist – agonists of human neurotensin receptor NTR1. P30989. 0.17% of 330,000 active. NTR1-U2OS beta-arrestin-GFP spot imaging, agonist mode. AID 493036. activation, % at 20 µM;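 active = activation at or above 40% of the spot to cytoplasm intensity ratio, with at least 20 cells analyzed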;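 note: 0% = DMSO without peptide and 100% = 100 nM NTR1 peptide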
# M1 ag parental – counter-screen for M1 agonists: effect in parental CHO-K1 cells. Fluo-8 calcium fluorescence; scaled to maximal ATP response, vehicle zero. activation, % at 3 µM. 0.48% of 360,000 active. AID 602248; in the data active = activation above about 15%;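 note: untransfected CHO-K1 host cells lacking M1 receptor as counterscreen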
# CHO-K1 Ca antag – nonselective inhibitor or artifact in parental CHO-K1 cells | ATP-induced calcium, Fluo-8 fluorescence | inhibition, % at 3 µM | 0.6% of 360,000 active;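 active = inhibition above a per-plate cutoff, the plate's mean sample inhibition plus 3 SD, cut at about 24% in these data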;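 note: 0% = DMSO plus EC80 ATP and 100% = DMSO alone without ATP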
# An asterisk follows results filed as active; i = inactive; · = not tested or not shown.
SMILES,TMEM16A act,CHO-K1 Ca PAM,TMEM16A inh,NTR1 agonist,M1 ag parental,CHO-K1 Ca antag
C=CCn1c(SCCOc2ccc(OC)cc2)nnc1C(C)NC(=O)c1ccc(OC)cc1 (stereo not given),i,27.3,i,2.2,-0.1,-10.9
C=CCn1c(SCCOc2ccc(OC)cc2)nnc1C(CO)NC(=O)c1ccc(OC)cc1 (stereo not given),i,-14.3,i,5.6,1.0,24.8*
Cc1nnc(SCc2nnc(-c3ccccc3Br)o2)s1,-7.89*,13.7,i,-1.6,0.5,5.4
Cc1ccc(S(=O)(=O)N2CCOC2CNC(=O)C(=O)NCc2cccnc2)cc1 (stereo not given),i,-9.9,i,-0.3,1.6,35.9*
C[C@H](NC(=O)c1[nH]cnc1C(=O)Nc1ccccc1)c1ccccc1,i,22.7,·,38.0,0.5,-17.9
Cc1ccc(C)c(OCCC(=O)OCC(=O)NCCNC(=O)COC(=O)CCOc2cc(C)ccc2C)c1,i,-15.9,i,4.4,14.8,26.6*
Cc1cc(C(=O)COC(=O)/C=C/c2ccco2)c(C)n1C,i,21.7,·,2.6,0.9,-18.1
c1ccc(-c2cc3nc(NCc4cccs4)nc(NCc4ccc5occc5c4)c3s2)cc1,·,21.7,·,·,1.9,-13.9
CC1(C(=O)NC2CCCC2)CCC(=O)N1CCOc1ccccc1 (stereo not given),·,3.2,·,·,0.1,28.4*
CC(C)CC1=NN2C(=N)/C(=C\c3coc4ccccc4c3=O)C(=O)N=C2S1,i,-13.9,·,·,100.2*,44.9*
COc1cc(OC)nc(C(NC(=O)C2CCN(Cc3c[nH]c4ccccc34)CC2)c2ccc(Cl)cc2)n1 (stereo not given),·,3.7,·,·,3.9,-2.7
CCn1c(P(C)(=O)O)nc2cc(NC(=O)c3ccccc3Cl)ccc21,i,-13.0,i,-3.2,-0.1,24.2*
CC(=O)c1c(C)[nH]c(C(=O)COC(=O)C2(C)CC2(Cl)Cl)c1C (stereo not given),i,1.6,·,-1.5,20.2*,-7.4
Cn1cc(C(C[N+](=O)[O-])c2ccccc2)c2ccccc21 (stereo not given),i,1.5,i,4.0,-1.3,-3.5
O=C1C(=O)c2c(ccc3ccccc23)-c2ccccc21,i,7.7,·,·,0.5,-12.9
COCCN1C(=O)CCC1(C)c1nnnn1-c1ccc2c(c1)OCCO2 (stereo not given),·,18.1,·,·,0.5,-16.1
O=C(Nc1ccccc1)c1ccc(CN2CCc3ccccc3C2)cc1,i,-12.8,i,-0.1,7.1,23.9*
Cc1ccc(F)cc1C(=O)N1CCOCC1c1cc(C(=O)Nc2ccccc2)no1 (stereo not given),·,-17.6,·,·,3.8,0.0
O=C(CNC(=O)c1ccccc1F)OC(C(=O)Nc1cc(C(F)(F)F)ccc1Cl)c1ccccc1 (stereo not given),i,3.1,i,-3.4,0.7,-0.8
O=C(Cn1cc(C(=O)C2CC2)c2ccccc21)NCC1CCCO1 (stereo not given),i,-2.8,i,2.8,0.1,-7.2
Cc1ccc(C(C[N+](=O)[O-])n2nc(C)cc2C)cc1 (stereo not given),i,14.0,i,51.2*,0.7,7.6
COCCN(CCOC)C(=O)c1ccc(CSc2nc3ccccc3s2)cc1,i,11.9,25*,0.5,5.6,-14.1
O=C(COC(=O)C1CCCN1C(=O)c1cccs1)c1ccccc1 (stereo not given),-13.7*,22.8,i,-0.5,0.6,-11.0
Cc1nnsc1NC(=O)OCc1ccc(Cl)cc1Cl,i,2.8,i,4.5,6.4,2.3
FC(F)(F)c1ccccc1Cc1c(-c2ccc(Cl)cc2)nc2ccc(Br)cn12,·,-4.0,·,·,0.1,-12.1
Cc1ccccc1C(=O)NNC(=S)NC(=O)c1ccccc1,i,-13.2,i,3.5,55.4*,4.8
O=C(OCC(=O)N1CCCCCC1)c1cc(S(=O)(=O)N2CCOCC2)ccc1F,·,9.5,·,·,1.1,-14.5
Cc1ccc2nc(-c3ccccc3)c(Cc3ccsc3)n2c1,·,-7.0,·,·,2.4,3.1
